The results in this text go back to PubChem BioAssay (NCATS).

What all share (assay): qHTS profiling for inhibitors of Plasmodium falciparum proliferation (AID 504749); note: nearly all actives have a fitted effect of over 60% in size
Holding throughout (settings): P. falciparum in erythrocytes, SYBR Green DNA, 72 h; series mostly up to 28.7 µM

In one assay the test system is AA1029. Put shortly: (§1)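 Infected RBCs, 0.3% parasitemia/2.5% Hct final; cpd 72 h, 37 C, 5% CO2; lysis buffer with saponin/triton/SYBR Green I, o/n RT dark; FI 485/535; norm. to artemisinin (0.29 uM) and DMSO.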
Another assay concerns AS120. Put shortly: as §1
For the next assay, the system named is C2A. Put shortly: as §1
For a further assay, the system named is CP201. Put shortly: as §1
Another assay relates to CP203. The procedure, abridged: as §1
Another assay concerns CP237. The procedure, abridged:
as §1

A further assay relates to CP250. Put shortly: as §1
The test system of the next assay is CP256. The procedure, abridged: as §1
In another assay the test system is CP268. Put shortly: as §1
For another assay, the system named is CP305. The procedure, abridged: as §1
Another assay relates to CP315. Put shortly:
as §1

The subject of another assay is CP325. The procedure, abridged:
as §1

The next assay relates to DIV30. The procedure, abridged: as §1
For another assay, the system named is HB3. The procedure, abridged:
as §1

For a further assay, the system named is JCK. Put shortly:
as §1

The next assay relates to N140. The procedure, abridged: as §1
In a further assay the test system is P94_40. Put shortly: as §1
For a further assay, the system named is PAD. Put shortly:
as §1

Another assay deals with SC27B. Put shortly:
as §1

The subject of a further assay is TAB113. Put shortly: as §1

Results filed as inconclusive are left out. Activity calls are given as the source filed them. Calls come from the whole dose curve; as a rule, active = well fitted inhibition curve with a large enough effect; inconclusive = small, poorly fitted or top-dose-only effect; inactive = flat fitted curve, though single readings scatter.
Potency is the fitted concentration of half-maximal effect.

As to `CC1C(=O)C(=O)C=CN1C` (stereo not drawn), the Potency entry with AA1029, in the assay on AS120, in the assay on C2A, in the assay with CP201, in the assay on CP203 and in the assay on CP237 was “inactive” in each case. The Potency entry in the assay with CP250, in the assay with CP256, in the assay with CP268, in the assay on CP305, with CP315 and with CP325 was “inactive” in each case. For the same molecule, the Potency entry with DIV30, with HB3, in the assay on JCK, in the assay with N140, in the assay on P94_40 and in the assay on PAD was “inactive” in each case. The Potency result with SC27B and in the assay on TAB113 was “inactive” throughout.

As for `NC(=O)OC[C@@H]1[C@H](NC(=O)/C(=N/OCC(=O)O)c2csc(N)n2)C(=O)N1S(=O)(=O)O`, the Potency entry with AA1029, with AS120, in the assay on C2A, in the assay with CP201, in the assay with CP203 and with CP237 was “inactive” in each case. Further, the Potency entry in the assay on CP250, in the assay with CP256, in the assay with CP305, in the assay on CP315, with CP325 and in the assay with DIV30 was “inactive” in each case. The Potency entry in the assay with HB3, in the assay on N140, in the assay with P94_40, with PAD, in the assay with SC27B and with TAB113 was “inactive” in each case.

On to `Nc1ncn(C2C[C@H](O)[C@@H](CO)O2)c(=O)n1` (stereo partly drawn), for which the Potency result in the assay on AA1029, in the assay on AS120, with C2A, in the assay with CP201, with CP203 and in the assay on CP237 was “inactive” each time. The Potency entry in the assay on CP250, in the assay with CP256, in the assay with CP268, with CP305, in the assay on CP315 and in the assay on CP325 was “inactive” each time. Besides, the Potency result in the assay on DIV30, in the assay with HB3, in the assay with JCK, in the assay with N140, in the assay on P94_40 and in the assay on PAD was “inactive” throughout. Besides, the Potency entry in the assay with SC27B and in the assay on TAB113 was “inactive” in each case.

As for `O=C(O)C(O)c1ccccc1` (stereo not drawn), the Potency entry with AA1029, with AS120, with C2A, in the assay on CP201, in the assay with CP203 and in the assay on CP237 was “inactive” throughout. Also, the Potency result in the assay with CP250, in the assay on CP268, in the assay with CP305, in the assay with CP315, in the assay on CP325 and in the assay with DIV30 was “inactive” in each case. Besides, the Potency entry in the assay with HB3, in the assay with JCK, with N140, in the assay on P94_40, with PAD and in the assay on SC27B was “inactive” throughout. For the same molecule, the Potency result with TAB113 was “inactive”.

Regarding `CCN(CC)CC(=O)Nc1c(C)cc(C)cc1C`, the Potency entry in the assay on AA1029, in the assay with AS120, with C2A, with CP201, in the assay on CP203 and with CP237 was “inactive” each time. Also, the Potency entry in the assay with CP250, in the assay with CP256, in the assay with CP268, in the assay with CP305, in the assay on CP315 and in the assay on CP325 was “inactive” each time. Further, the Potency entry in the assay with DIV30, with HB3, in the assay with JCK, in the assay with N140, in the assay on P94_40 and with PAD was “inactive” in each case. Moreover, the Potency result in the assay with SC27B and in the assay on TAB113 was “inactive” in each case.

As to `CO[C@H]1C[C@@H]2CC[C@@H](C)[C@@](O)(O2)C(=O)C(=O)N2CCCC[C@H]2C(=O)O[C@H]([C@H](C)C[C@@H]2CC[C@@H](O)[C@H](OC)C2)CC(=O)[C@H](C)/C=C(\C)[C@@H](O)[C@@H](OC)C(=O)[C@H](C)C[C@H](C)/C=C/C=C/C=C/1C`, the Potency with AA1029 is 2.51 µM (active); with AS120, 1.78 µM (active); in the assay on C2A it was 3.55 µM (active); in the assay with CP201, 6.01 µM (active); in the assay with CP203, 1.69 µM (active); with CP237, 5.01 µM (active). The Potency is 3.55 µM (active) with CP250; 4.47 µM (active) in the assay on CP256; 4.78 µM (active) with CP268; 6.75 µM (active) in the assay with CP305; 4.26 µM (active) with CP315; 5.36 µM (active) with CP325. In addition, the Potency with DIV30 was 1.9 µM (active); in the assay on HB3, 8.91 µM (active); in the assay with JCK, 10 µM (active); with N140, 1.58 µM (active); with P94_40, 2.24 µM (active); in the assay on PAD, 1 µM (active). For the same molecule, the Potency in the assay with SC27B and with TAB113 was 2.51 µM (active) throughout.

Turning to `Cc1ccc(/C=C2/C(=O)C3(C)CCC2C3(C)C)cc1` (stereo not drawn), the Potency result in the assay on AA1029, with AS120, with C2A, with CP201, with CP203 and in the assay with CP237 was “inactive” each time. In addition, the Potency entry with CP250, in the assay with CP256, in the assay on CP268, in the assay with CP305, in the assay on CP315 and in the assay with CP325 was “inactive” throughout. Besides, the Potency result in the assay with DIV30, in the assay on HB3, in the assay with JCK, in the assay with N140, in the assay on P94_40 and with PAD was “inactive” throughout. Also, the Potency result in the assay on SC27B and in the assay with TAB113 was “inactive” each time.

As to `COC1CC2CCC(C)[C@](O)(O2)C(=O)C(=O)N2CCCCC2C(=O)OC(C(C)CC2CCC(O)C(OC)C2)CC(=O)C(C)/C=C(/C)C(O)C(OC)C(=O)C(C)CC(C)C=CC=C/C=C\1C` (stereo partly drawn), the Potency in the assay on AA1029 is 2.24 µM (active); with AS120, 1.12 µM (active); in the assay with C2A, 4.47 µM (active); with CP201, 7.57 µM (active); in the assay on CP203 it was 1.69 µM (active); in the assay with CP237, 2.82 µM (active). Also, the Potency was 3.16 µM (active) with CP250; 3.16 µM (active) with CP256; 6.01 µM (active) with CP268; 5.36 µM (active) in the assay with CP305; 4.26 µM (active) in the assay with CP315; 5.36 µM (active) in the assay with CP325. Besides, the Potency in the assay with DIV30 is 0.953 µM (active); in the assay on HB3 it was 2.51 µM (active); in the assay with JCK, 10 µM (active); in the assay on N140, 1.26 µM (active); with P94_40, 1.41 µM (active); with PAD, 1.26 µM (active). Moreover, the Potency with SC27B is 2 µM (active); in the assay on TAB113, 1.41 µM (active).

`Nc1nc(/C(=C/CC(=O)O)C(=O)NC2C(=O)N3C(C(=O)O)=CCSC23)cs1` (stereo not drawn): the Potency entry in the assay on AA1029, in the assay on AS120, in the assay on C2A, in the assay on CP201, with CP237 and in the assay on CP250 was “inactive” in each case. For the same molecule, the Potency entry in the assay on CP256, in the assay with CP268, in the assay on CP305, in the assay with CP315, in the assay with CP325 and with DIV30 was “inactive” throughout. Besides, the Potency result with JCK, in the assay on N140, in the assay with P94_40, in the assay with PAD, in the assay with SC27B and in the assay on TAB113 was “inactive” each time.

For the molecule `Cc1onc(-c2c(F)cccc2Cl)c1C(=O)NC1C(=O)N2C1SC(C)(C)C2C(=O)O` (stereo not drawn), the Potency result in the assay on AA1029, in the assay with AS120, with C2A, in the assay on CP201, with CP203 and with CP237 was “inactive” each time. Further, the Potency entry in the assay on CP250, in the assay on CP256, with CP268, in the assay with CP305, in the assay on CP315 and in the assay on CP325 was “inactive” in each case. Moreover, the Potency entry in the assay with DIV30, in the assay on HB3, in the assay with JCK, with N140, with P94_40 and with PAD was “inactive” throughout. Moreover, the Potency result in the assay on SC27B and in the assay on TAB113 was “inactive” in each case.

As to `CCCCCOC(=O)Nc1nc(=O)n(C2O[C@H](C)[C@@H](O)[C@@H]2O)cc1F` (stereo partly drawn), the Potency entry in the assay with AA1029, with AS120, with C2A, with CP201, in the assay with CP203 and in the assay with CP250 was “inactive” throughout. Besides, the Potency entry with CP268, in the assay on CP305, with CP315, in the assay on CP325, in the assay on DIV30 and in the assay with HB3 was “inactive” throughout. Further, the Potency result in the assay on JCK, in the assay on N140, with P94_40, with PAD, with SC27B and with TAB113 was “inactive” in each case.
